According to paper PMC4336329 (PLoS ONE, 2015):
Screen size: about 310,000 compounds; about 14,000 (4.5%) showed an effect of 50% or more. Effects have a minus sign here. The full list was thinned out, with strong results kept by preference.

molecular target: human ether-à-go-go-related gene (hERG) potassium channel (human, UniProt Q12809); assay: primary screen, population patch clamp on CHO cells stably expressing hERG; higher = less effect of the substance
Method: Briefly, Chinese hamster ovary (CHO) cells stably expressing the hERG channel were dislodged from tissue culture flasks and dispensed into PPC plates. […] During the recording, background leak currents were estimated by a 100 ms step to -80 mV from an initial holding potential of -70 mV and subtracted from the subsequent current measurement. The campaign was conducted in two phases using slight differences in recording protocol. In the first phase, the initial voltage pulse used a 100 ms step to -30 mV from a holding potential of -70 mV, a 2 s conditioning step to +25 mV, and a 2 s test step to -30 mV. During the second phase of the screen, the potential during the conditioning step was raised to +45 mV. In both phases of the campaign, a secondary voltage pulse was applied using the same parameters as the second phase initial pulse. The initial and secondary pulses were applied in the absence of compound, and upon application of 1 μM and 10 μM test concentrations. […]
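Note: peak tail current of the secondary pulse compared with the same well before compound.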

human ether-à-go-go-related gene (hERG) potassium channel, sequence (Q12809 whole entry, looked up): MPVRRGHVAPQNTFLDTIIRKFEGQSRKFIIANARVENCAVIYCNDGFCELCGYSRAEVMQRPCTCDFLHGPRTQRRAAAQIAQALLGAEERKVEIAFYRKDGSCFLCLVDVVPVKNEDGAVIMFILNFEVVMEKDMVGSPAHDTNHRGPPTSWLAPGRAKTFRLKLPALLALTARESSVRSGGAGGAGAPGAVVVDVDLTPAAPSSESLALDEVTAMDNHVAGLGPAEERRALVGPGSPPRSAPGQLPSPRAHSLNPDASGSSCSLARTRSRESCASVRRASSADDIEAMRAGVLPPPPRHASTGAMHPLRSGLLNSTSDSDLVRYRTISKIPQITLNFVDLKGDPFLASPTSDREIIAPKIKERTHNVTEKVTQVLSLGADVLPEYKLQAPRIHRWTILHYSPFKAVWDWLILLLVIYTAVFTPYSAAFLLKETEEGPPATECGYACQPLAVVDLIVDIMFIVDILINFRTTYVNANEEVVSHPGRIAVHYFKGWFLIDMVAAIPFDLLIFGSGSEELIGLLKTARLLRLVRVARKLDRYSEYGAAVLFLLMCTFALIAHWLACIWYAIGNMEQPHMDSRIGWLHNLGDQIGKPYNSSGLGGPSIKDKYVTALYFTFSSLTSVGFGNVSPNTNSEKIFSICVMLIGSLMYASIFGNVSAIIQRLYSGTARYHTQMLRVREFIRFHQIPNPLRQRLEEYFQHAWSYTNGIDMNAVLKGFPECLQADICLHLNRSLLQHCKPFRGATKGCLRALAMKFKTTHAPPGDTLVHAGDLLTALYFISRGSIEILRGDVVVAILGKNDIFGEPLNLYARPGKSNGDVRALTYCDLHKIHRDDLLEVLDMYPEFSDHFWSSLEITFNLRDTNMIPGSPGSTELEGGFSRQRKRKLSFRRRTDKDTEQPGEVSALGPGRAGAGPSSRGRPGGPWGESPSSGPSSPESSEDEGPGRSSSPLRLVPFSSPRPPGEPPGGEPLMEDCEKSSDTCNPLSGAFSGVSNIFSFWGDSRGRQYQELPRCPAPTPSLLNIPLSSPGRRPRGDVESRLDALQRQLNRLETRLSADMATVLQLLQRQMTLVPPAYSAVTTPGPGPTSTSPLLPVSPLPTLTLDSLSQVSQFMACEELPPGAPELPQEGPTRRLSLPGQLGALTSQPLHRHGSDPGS

| Compound | hERG current change (%, negative = inhibition) at 10uM |
| --- | --- |
| CCOC(=O)N1CCC(N2C(=O)c3ccccc3C2Nc2c(C)cccc2C)CC1 (centres unmarked) | -75.1% |
| Cl.OCCN1C2=NCCCN2c2ccccc21 | 5.78% |
| Cn1ccnc1SCC(=O)Nc1nc2ccccc2s1 | -25.1% |
| O=c1nc2ccccc2c2n1CC(CN1CCN(Cc3ccccc3)CC1)N2 (centres unmarked) | -66.1% |
| COc1cc(NC(=O)CSc2nc(C)c(C)c(C)n2)c(C)cc1[N+](=O)[O-] | 0.898% |
| CC1(c2nnc(-c3ccccc3)o2)CC(c2c(Cl)cccc2Cl)=NO1 (centres unmarked) | 23.4% |
| CC(NC(=O)C1CCN(S(=O)(=O)c2cnc[nH]2)CC1)c1ccccc1 (centres unmarked) | 3.81% |
| Cc1ccc2c(c1)nnn2C1CCN(S(=O)(=O)c2ccc(C(=O)NC3CCCC3)cc2)CC1 | 15.9% |
| Cc1ccc(-c2cccc(C(=O)NCc3ccccc3)n2)c2ccccc12 | 17.8% |
| COc1ccc(N(CC(=O)Nc2ccccc2F)S(=O)(=O)c2ccc(OC)c(OC)c2)cc1 | -24.2% |
| OCCC1CN(Cc2ccn[nH]2)CCN1Cc1ccc(F)c(F)c1 (centres unmarked) | 9.54% |
| COc1cc(NC(=O)COc2ccc(Br)cc2)ccc1NC(=O)C(C)C | 4.1% |
| CCOC(=O)c1sc(NC(=O)c2sc(C)nc2C)nc1C | -4.49% |
| CC12CCC(C/C1=N\OC(=O)c1c(F)cccc1F)C2(C)C (centres unmarked) | -0.495% |
| N#Cc1ccccc1OCc1nnc(-c2ccccc2Br)o1 | 14.1% |
| Cc1ccc(-c2csc3nc4c5ccccc5c(NCCCN5CCOCC5)nn4c(=O)c23)cc1 | 2.7% |
| Cc1ccn2cc(C(=O)N3CCN(c4cnn(-c5ccccc5)c(=O)c4Cl)CC3)nc2c1 | -46.7% |
| Cc1ccc(N(CC(=O)NC2CCCC2)C(=O)CCC(=O)Nc2nc(C)cs2)cc1 | -11.9% |
| CC(OC(=O)C1CCC(=O)N1)C(=O)Nc1cc(Cl)cc(Cl)c1 (centres unmarked) | 2.72% |
| CC(C)CNC(=O)COC(=O)/C=C/c1ccccc1[N+](=O)[O-] | 5.61% |
| O=C(Nc1cccnc1Cl)c1cc2ccccc2o1 | 6.92% |

| Compound | hERG current change (%, negative = inhibition) at 10uM |
| --- | --- |
| Cc1cc(NC(=O)CCCn2cnc([N+](=O)[O-])n2)no1 | 1.48% |
| Cl.N=c1c2c(n(Cc3ccccc3)c3c1CCC3)CCC2 | -0.485% |
| COc1ccc(CCNC(=O)CN2C(=O)COc3ccc(S(=O)(=O)N4CCOCC4)cc32)c(OC)c1 | -28.1% |
| Cc1cc(=O)oc(C)c1C(=O)NCCCN1CCN(c2ccc(F)cc2)CC1 | -53.6% |
| Cl.O=C(c1ccc(Cn2ccc([N+](=O)[O-])n2)cc1)N1CCN(Cc2ccccc2)CC1 | -56.1% |
| COc1cccc(C(=O)NCCNC(=O)c2cnccn2)c1 | 19.5% |
| Cc1ccc2c(c1)N(CC(=O)N1CCCCC1)C(=O)C(C)O2 (centres unmarked) | 11.9% |
| Cc1ccc(OCC(=O)N(Cc2ccco2)C2CCS(=O)(=O)C2)cc1C (centres unmarked) | -38.8% |
| O=C(NCCCn1ccnc1)/C(=C\c1cccnc1)NC(=O)c1ccco1 | -0.164% |
| Cc1cc(N2CCN(Cc3cn(C)nc3-c3cccc(Cl)c3)CC2)cc(C)n1 | -65% |
| COc1ccc(/C(O)=C2/C(=O)C(=O)N(CCCN3CCOCC3)C2c2ccc(C(C)C)cc2)cc1 (centres unmarked) | 24.6% |
| O=C(Nc1cccc(Cl)c1)Nc1cc(S(=O)(=O)N2CCOCC2)ccc1N1CCCC1 | -38.9% |
| CCOC(=O)c1[nH]ncc1CN1CCCC(C(=O)c2cccc(OC(C)C)c2)C1 (centres unmarked) | -42.1% |
| O=C(Nc1ccc(Oc2cccnc2)cc1)C1CCCCN1Cc1ccc(CO)o1 (centres unmarked) | 1.59% |
| CCOC(=O)N1CCN(S(=O)(=O)c2ccc(C(=O)N(CCN(C)C)c3nc4ccc(CC)cc4s3)cc2)CC1.Cl | -51.9% |
| Cc1ccc(-n2[nH]c(C)c(C=Nc3ccc(S(=O)(=O)Nc4nccs4)cc3)c2=O)c(C)c1 | -35% |
| O=C(COC(=O)c1ccc(S(=O)(=O)NCc2ccco2)cc1)NC1CCCCC1 | -1.72% |
| CCN(CC)CCn1c(SCC(=O)Nc2ccc3c(c2)CCC3)nc2ccccc2c1=O | -83% |
| Cc1ccc(N(CC(=O)NCC(O)c2ccccc2)S(=O)(=O)c2ccc(C)cc2)cc1 (centres unmarked) | -65.9% |
| COc1ccc(OCCCCN(C)Cc2ccccc2)cc1.O=C(O)C(=O)O | -45.7% |
| O=C(CCN1CCN(C/C=C/c2ccccc2)CC1)Nc1ccc(Cl)cc1 | -78.2% |

| Compound | hERG current change (%, negative = inhibition) at 10uM |
| --- | --- |
| CCOc1ncccc1C(=O)OCC(=O)c1cc(C)n(Cc2ccco2)c1C | -7.34% |
| O=C(/C=C/c1ccc([N+](=O)[O-])cc1)N1CCN(S(=O)(=O)c2cccs2)CC1 | -18.7% |
| CCOC(=O)C1CCN(C(=O)CN2C(=O)CSc3ccc(S(=O)(=O)N4CCOCC4)cc32)CC1 | -22.6% |
| O=C(Nc1c(-c2ccccc2)nc2ncccn12)c1cc2ccccc2oc1=O | -12.2% |
| O=C(N/C(=C/c1ccccc1Cl)C(=O)N1CCCC1)c1ccccc1 | -5.15% |
| COc1cc(C(=O)O/N=C(\N)c2ccc([N+](=O)[O-])cc2)cc(OC)c1OC | -45.2% |
| CCn1c(-c2ccc([N+](=O)[O-])cc2)n[nH]c1=S | 9.07% |
| Cc1ccc(NS(=O)(=O)c2cccc(C(=O)NCC(c3ccco3)N3CCCC3)c2)cc1 (centres unmarked) | -47.4% |
| Cl.O=C(NCCN1CCOCC1)c1cn(-c2ccccc2)nc1-c1cccs1 | -25.6% |
| CCc1nnc(NC(=O)C2CCCN(S(=O)(=O)c3ccccc3)C2)s1 (centres unmarked) | 5.15% |
| COc1cccc(CN2CCC(Oc3ccc(C(=O)N4CCCCC4)cc3)CC2)c1 | -25.3% |
| CCOC(=O)CC(=O)CSc1nc(-c2cccnc2)ccc1C#N | 17.5% |
| CCOC(=O)c1sc(=S)n(C)c1NC(=O)c1ccc(C(C)(C)C)cc1 | 11.8% |
| O=c1c2ccccc2nc(Cc2ccccc2)n1-c1ccc(O)cc1 | -23.9% |
| CCCn1nc(C(=O)NCCc2ccc(S(N)(=O)=O)cc2)c2ccccc2c1=O | -15.8% |
| Cc1cc(OCC(O)CN2CCN(c3ccccn3)CC2)cc(C)c1Cl.Cl (centres unmarked) | -0.237% |
| Cc1c(NC(=O)COC(=O)C2CC3C=CC2C3)c(=O)n(-c2ccccc2)n1C (centres unmarked) | 13.2% |
| O=C(c1cc(-c2ccccc2Cl)on1)N1CCN(C(=O)c2ccco2)CC1 | -44.2% |
| COC(=O)C1=C(c2ccc(F)cc2OCc2ccccc2)C[C@@H]2CC[C@H]1N2C(=O)NCc1ccccc1 | -1.03% |
| COC(=O)c1sc(N)c(C(=O)OC)c1CSc1nnnn1C | -12.2% |
| Cc1ccc[n+](CC(=O)c2ccccc2)c1.[Br-] | 13.7% |

| Compound | hERG current change (%, negative = inhibition) at 10uM |
| --- | --- |
| CCOC(=O)/C(C)=N/NC(=O)c1cccc([N+](=O)[O-])c1 | 7.04% |
| CCOC(=O)Cn1c(=N)n(CCOc2ccc(F)cc2)c2ccccc21.Cl | -65.8% |
| O=C(NCc1ccccc1)c1onc(CSc2ccccc2)c1C(=O)NCC1CC1 | -33.4% |
| Brc1cc2c(cc1Br)OCCOCCOCCOCCO2 | -76.5% |
| COc1ccccc1N1CCN(C(=O)c2ccc(-c3nc4ccccc4s3)o2)CC1 | -3.16% |
| Cc1cccn2c(CNCC3OCCc4ccccc43)c(C(=O)N3CCCCC3)nc12 (centres unmarked) | -19.5% |
| COc1ccc(Cl)cc1C(=O)Nn1c(-c2cccs2)nc2ccccc2c1=O | -5.47% |
| CC(C)COC(=O)c1ccc(NC(=O)C2C3CCC(C3)C2C(=O)O)cc1 (centres unmarked) | 7.41% |
| CC(/C=N/Nc1nc2ccccc2[nH]1)=C\c1ccccc1 | -41.8% |
| O=C(CN(Cc1ccccc1)S(=O)(=O)c1ccc(F)cc1)NCc1ccccn1 | -10.6% |
| Cc1ccc(N(CC(=O)NCc2ccco2)C(=O)CCC(=O)Nc2nccs2)c(C)c1 | -22.5% |
| Cc1ccc(NC(=O)C2CCCN(S(=O)(=O)c3ccc4[nH]c(=O)ccc4c3)C2)c(C)c1 (centres unmarked) | 3.65% |
| Cc1ccccc1Cn1c(=O)n(Cc2ccco2)c(=O)c2ccccc21 | 2.24% |
| CCOC(=O)c1cc2c(=O)n3ccccc3nc2n(Cc2ccco2)c1=NC(=O)c1ccc(OC)cc1 | -54.3% |
| CCc1ccc(-c2cn(-c3nc(C)cc(C)n3)c(=N)o2)cc1 | -71.8% |
| CS(=O)(=O)Nc1ccc(C2=NN(C(=O)c3ccco3)C(c3ccco3)C2)cc1 (centres unmarked) | -72.3% |
| Clc1ccc(OCCN2CCN(c3ncnc4sccc34)CC2)cc1 | -81.2% |
| COc1ccc(NC(=O)CCCn2c(=O)c3sccc3n(Cc3ccc(C)cc3)c2=O)cc1 | -5.72% |
| CCOC(=O)C1(CCc2ccccc2)CCN(C(=O)C2=C(C)OCCO2)CC1 | -15.2% |
| O=C(COC(=O)Cc1ccccc1[N+](=O)[O-])NCc1ccc(Cl)cc1 | -11% |
